Compound activity: PubChem BioAssay, Pan Lab, Icahn School of Medicine at Mount Sinai
The entries come from a sample that favours hits as a whole.
RBX1-CUL1 inh: human ROC1-CUL1 E3 ligase inhibition; P62877+Q13616; in vitro K48 di-Ub FRET, acceptor:donor ratio, 45 min; inhibition, % at 10 µM; hit rate 0.6% among 140,000; AID 1347404; in the data active = inhibition above about 25%
Target sequence (P62877 whole entry, looked up): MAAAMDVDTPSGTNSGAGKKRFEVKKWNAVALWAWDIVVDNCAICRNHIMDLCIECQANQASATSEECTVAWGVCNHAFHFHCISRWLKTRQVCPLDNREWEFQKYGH
Target sequence (Q13616 whole entry, looked up): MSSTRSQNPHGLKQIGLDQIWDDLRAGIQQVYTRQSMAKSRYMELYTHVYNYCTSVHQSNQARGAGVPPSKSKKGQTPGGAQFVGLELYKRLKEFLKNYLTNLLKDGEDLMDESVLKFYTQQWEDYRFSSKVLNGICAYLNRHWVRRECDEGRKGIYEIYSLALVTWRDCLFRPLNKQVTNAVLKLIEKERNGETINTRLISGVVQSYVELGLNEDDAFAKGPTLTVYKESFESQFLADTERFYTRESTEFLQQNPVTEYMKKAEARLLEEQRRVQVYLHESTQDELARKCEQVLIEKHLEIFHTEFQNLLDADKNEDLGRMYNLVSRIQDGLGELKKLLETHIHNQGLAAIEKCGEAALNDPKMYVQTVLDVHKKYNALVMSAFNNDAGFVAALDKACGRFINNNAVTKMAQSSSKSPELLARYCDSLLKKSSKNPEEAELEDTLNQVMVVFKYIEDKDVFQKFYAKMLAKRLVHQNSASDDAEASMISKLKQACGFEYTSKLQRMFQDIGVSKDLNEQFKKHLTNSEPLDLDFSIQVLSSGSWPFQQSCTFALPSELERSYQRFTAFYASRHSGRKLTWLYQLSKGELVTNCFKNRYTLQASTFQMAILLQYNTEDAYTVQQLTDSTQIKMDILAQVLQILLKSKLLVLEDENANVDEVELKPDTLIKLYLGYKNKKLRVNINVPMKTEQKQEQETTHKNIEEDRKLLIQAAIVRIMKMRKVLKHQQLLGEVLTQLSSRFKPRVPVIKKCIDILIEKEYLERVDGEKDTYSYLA
The depositor's hits bear a star.

SMILES	RBX1-CUL1 inh
CCOc1cc(/C=C2/SC(=O)N(C(C)C)C2=O)c(Br)cc1OCC(=O)Nc1ccccc1	2
O=C(NNC(=O)C(F)(F)F)c1cccc(Cl)c1	-7
O=C(O)COc1ccc(Br)cc1/C=C1\SC(=O)N(Cc2ccc(F)cc2)C1=O	1
COCc1nn2c(-c3ccc(C(F)(F)F)cc3)nnc2s1	-3
CC(=O)c1c(C)nc2nc(-c3ccc(C)cc3)nn2c1C	0
Cc1[nH][nH]c(=O)c1C(c1cccc(OCc2ccccc2Cl)c1)c1c(C)[nH][nH]c1=O	-9
O=C1NN(c2ccc(Cl)cc2)C(=O)/C1=C/c1ccc(O)cc1	2
COc1ccc(OCC(=O)Nc2cccc(C)c2C)cc1	4
C=CCN=C1CC(=O)N(Cc2ccccc2)C(=O)N1	0
CC(=O)c1cccc(NC(=O)c2ccc(Cl)c(S(=O)(=O)N3CCOCC3)c2)c1	34*
N#CC1=C(C(F)(F)F)CC(c2ccccc2)=NC1=S	10
O=C(O)c1ccc(/C=c2/sc3n(c2=O)C(c2cccs2)C2=C(N=3)c3ccccc3CC2)cc1 (stereo unspecified)	56*
COc1ccc(-c2csc(C(C#N)C=Nc3ccccc3Cl)n2)cc1 (stereo unspecified)	-6
Fc1ccc(/C=N\Nc2nc(-c3ccc(Br)cc3)cs2)cc1Oc1ccccc1	-1
O=C1C=CC2(c3ccccc3-c3ccccc32)S(=O)(=O)C1	61*
CCCNC(=O)c1nnn(-c2ccc(OC)c(Cl)c2)c1C	-10
CCc1ccc(N2C(=O)/C(=C/c3cccn3-c3cccc(C(=O)O)c3)C(=O)NC2=S)cc1	21
Cc1cc(=O)[nH]c(SCC(=O)c2ccc(O)c(O)c2)n1	15
Cc1ccc(/C=C/C(=O)Nc2nc(-c3ccc(C)c(C)c3)cs2)o1	-4
COc1ccc(/C=C2\C(=O)NN(c3ccc(Cl)cc3)C2=O)cc1OC	19
Cc1c(CC(=O)NCC(N)=O)c2c(n1CCc1ccccc1)CCCC2=O	9
COc1cc(/C=C2\SC(=O)N(Cc3ccc(F)cc3)C2=O)c(Br)cc1OCC(=O)O	9
N=C1/C(=C\c2ccc(OC(=O)c3ccc(F)cc3)c(Cl)c2)C(=O)N=C2SC(c3ccco3)=NN12	13
O=C1NN(c2ccc(Cl)c(Cl)c2)C(=O)/C1=C/c1ccc(Cl)cc1Cl	13
CCOC(=O)c1cn(-c2nc(-c3ccc(NC(C)=O)cc3)cs2)c2c(F)c(F)c(F)cc2c1=O	18
SMILES	RBX1-CUL1 inh
CC(=O)Oc1ccc(OC(C)=O)c2c1C(=O)C=CC2=O	99*
Cc1nn(-c2ccccc2)c(Cl)c1CN(C(=O)c1ccccc1)c1ccccc1	4
O=[N+]([O-])c1ccc(-c2[nH]c(-c3ccc4ncccc4c3)nc2-c2ccccc2)cc1	8
CCOC(=O)C1C(CS(=O)(=O)c2c(C)cc(C)cc2C)=NC(=O)NC1c1cccc(OC)c1 (stereo unspecified)	-1
CCOC(=O)c1nn(-c2ccccc2)c(=O)c2c(N)scc12	-5
CCOc1cc(C(c2c(C)[nH][nH]c2=O)c2c(C)[nH][nH]c2=O)ccc1OCc1cccc2ccccc12	45*
NCCNC(=O)c1c(NC(=O)c2ccccc2)sc2c1CCCC2	34*
CCCCN(CCCC)CCCN1C(=O)C(=O)C(C(=O)c2ccco2)C1c1ccccn1 (stereo unspecified)	0
CC(=O)C1C(=O)C(=O)N(CCN2CCOCC2)C1c1ccccc1F (stereo unspecified)	1
COC(=O)c1ccc(CN2CCCC(Nc3cccc(F)c3)C2)cc1 (stereo unspecified)	-10
Cc1cccc(NC(C)c2cc(Cl)ccc2O)c1C (stereo unspecified)	-15
O=C(Nc1sc2c(c1C(=O)NC1CCCC1)CCC2)c1ccncc1	8
CC1N(C)c2cccc3cccc(c23)N1C	-22
COC(=O)[C@@H]1C(c2ccccc2)N=C(c2ccccc2)[C@H]1C (stereo partly specified)	3
O=C(Cc1coc2ccc3ccccc3c12)Nc1nc2ccccc2s1	-4
CC(=O)N1/C(=C/c2ccccc2O)C(=O)c2cc(Br)ccc21	7
Cc1ccc2c(c1)C(=O)C(C(c1ccccc1Cl)C1C(=O)Oc3ccc(C)cc3C1=O)C(=O)O2 (stereo unspecified)	63*
CCc1ccc(N2NC(=O)/C(=C/c3ccc(OC(=O)c4cccs4)c(OC)c3)C2=O)cc1	8
COc1ccc(F)c(CC2(CCC(=O)N(C)Cc3cccc(-n4nc(C)cc4C)c3)CCC(=O)N2)c1 (stereo unspecified)	-2
Cc1ccc(N2NC(=O)/C(=C/c3ccc(-c4ccc(S(=O)(=O)Nc5nccs5)cc4)o3)C2=O)cc1Cl	99*
CCOC(=O)c1c(-n2c(C)cc(/C=C3\C(=O)NC(=S)N(c4ccccc4)C3=O)c2C)sc2c1CCCC2	49*
CC(=O)C(C(C)=O)C1=C(Cl)C(=O)C(=O)c2c(C(=O)c3ccc(C)cc3)coc21	79*
CC(C)(CO)CNC1CCCc2c1cnn2-c1ccccn1 (stereo unspecified)	2
Cc1ccc(-c2nn3c(-c4cccs4)c(C#N)cnc3c2Br)cc1	0
COc1ccc(-c2nn(CN3CCN(Cc4ccccc4)CC3)c(=S)o2)cc1OC	11
SMILES	RBX1-CUL1 inh
C=CCn1c(CNc2cccc3ccccc23)nnc1SCC(=O)N/N=C/c1cccs1	-3
CCOC(=O)NN=C1CCSCC1	-5
CCOC(=O)c1ccc(NN2C(=O)c3ccc(Br)cc3C2=O)c([N+](=O)[O-])c1	-4
Cc1ccccc1C1(CC(=O)N2CCCCC2c2nccn2C)CC(=O)N(Cc2ccncc2)C1=O (stereo unspecified)	1
COC(=O)c1ccc(C(=O)OC)c(NC(=O)CCc2ccccc2)c1	-2
O=C(CN1CCc2ccccc21)NC1CCCCCC1	-5
CCc1ccc(/C=C2\C(=O)NN(c3ccc(Cl)c(Cl)c3)C2=O)cc1	81*
CC(=O)OCC[N+]1(C)CC[N+](C)(CCCC(c2ccc(F)cc2)c2ccc(F)cc2)CC1 (stereo unspecified)	-7
CN(C)/C=C1\C(=O)N(c2c(Cl)cccc2Cl)c2cc(C=C(C#N)C#N)ccc21	34*
O=C1C=CC(Br)=CC(C(=O)/C=C/c2ccc(F)cc2)C1=O (stereo unspecified)	11
CC1=CC=CN2C(=O)C(C(=O)NCc3ccccc3Cl)C(=O)N=C12 (stereo unspecified)	-7
CCOc1ccc(N(C(=O)CC)c2nc(-c3ccc(OC)cc3)c(C)s2)cc1	2
COc1ccc(Cl)cc1NC(=O)c1c(NCc2ccc(C)o2)sc2c1CCC(C)C2 (stereo unspecified)	-3
CCOC(=O)C1C(=N)OC2=C(C(=O)CC(C)(C)C2)C1c1ccccc1 (stereo unspecified)	3
CC1=C/C(=N\OC(=O)c2ccccc2Cl)CC(C)(C)C1	-9
O=C1NN(c2cccc(Cl)c2)C(=O)/C1=C/c1ccc(Cl)cc1	64*
Brc1ccc(CSc2ccc(Br)cc2)cc1	3
Cn1c(=O)c2nc(Oc3ccccc3Cl)n(C)c2n(C)c1=O	1
CCOC(=O)C1C(C)=NC2=C(C(=O)CC(c3ccc(OC)c(OC)c3)C2)C1c1ccc(OC)c(OC)c1OC (stereo unspecified)	-3
COc1ccc2c(c1O)SC(=O)C2	106*
